Results from the antibiotic and cytotoxicity screens of Wong et al. (2023).
In all, about 39,000 compounds went through this assay and about 500 (1.3%) were called active. Only a selection was taken, and actives are over-represented in it overall.

test system: S. aureus RN4220; experiment: growth inhibition call (relative growth <= 0.2); conditions: 50 µM

Growth inhibition call, active:
Cc1ccc2sc(N(CCCN(C)C)C(=O)c3ccc(S(=O)(=O)N(C)C4CCCCC4)cc3)nc2c1C, N=C(N)NCCC[C@@H](NC(=O)CC1(CC(=O)N2CCN([C@H]3c4ccccc4NC(=O)c4ccccc43)CC2)CCCC1)C(=O)NCCn1c(=O)n(-c2ccccc2)n(-c2ccccc2)c1=O, O=C1O[C@@H](c2ccccc2)[C@@H](c2ccccc2)N2[C@@H](c3ccc(O)cc3)[C@]3(C(=O)Nc4ccc(C#CC5=CCCCC5)cc43)[C@@H](C(=O)O)[C@H]12, OC1(c2ccc(Cl)c(C(F)(F)F)c2)CCN(CCCC(c2ccc(F)cc2)c2ccc(F)cc2)CC1 [listing 1 of 2 here], CCCN(C)C[C@H]1OCCCC[C@@H](C)Oc2ccc(NC(=O)Nc3ccc(F)cc3)cc2C(=O)N([C@@H](C)CO)C[C@H]1C, CC[C@H](C)[C@H](N)C1=N[C@H](C(=O)N[C@@H](CC(C)C)C(=O)N[C@H](CCC(=O)O)C(=O)N[C@H](C(=O)N[C@H]2CCCCNC(=O)[C@H](CC(N)=O)NC(=O)[C@@H](CC(=O)O)NC(=O)[C@H](Cc3cnc[nH]3)NC(=O)[C@@H](Cc3ccccc3)NC(=O)[C@H]([C@@H](C)CC)NC(=O)[C@@H](CCCN)NC2=O)[C@@H](C)CC)CS1, C[C@@H](Oc1ccccc1Cl)c1nc2ccc(Cl)cc2[nH]1, CS(=O)(=O)c1ccc(C(O)C(CF)NC(=O)C(Cl)Cl)cc1 (stereo unspecified), C[N+](C)(C)CCCCCCNC(=O)[C@@H]1C[C@@H]2C(=O)N[C@@H](CCCC[N+](C)(C)C)C(=O)N2[C@@H]1c1ccc(O)cc1, C[C@@H](O[C@H]1OCCN(Cc2n[nH]nc2CN(C)C)[C@H]1c1ccc(F)cc1)c1cc(C(F)(F)F)cc(C(F)(F)F)c1, C[C@@H]1CN([C@H](C)CO)C(=O)c2cccc(NC(=O)C3CCCCC3)c2O[C@@H]1CN(C)C(=O)Nc1ccc(C(F)(F)F)cc1, CCCC1CC(C(=O)NC(C(C)O)C2OC(SC)C(O)C(O)C2O)N(C)C1.Cl (stereo unspecified), Cc1ccc(CNc2ccc3c(c2)ncn3C2CCCCC2)cc1, C[C@@H]1CN([C@H](C)CO)S(=O)(=O)c2ccc(C#Cc3ccccc3)cc2O[C@@H]1CN(C)C(=O)CN(C)C, CCC(C)CCCCC(=O)NC(CCN)C(=O)NC(C(=O)NC(CCN)C(=O)NC1CCNC(=O)C(C(C)O)NC(=O)C(CCN)NC(=O)C(CCN)NC(=O)C(CC(C)C)NC(=O)C(Cc2ccccc2)NC(=O)C(CCN)NC1=O)C(C)O.O=S(=O)(O)O (stereo unspecified), CN[C@H](CC(C)C)C(=O)N[C@H]1C(=O)N[C@@H](CC(N)=O)C(=O)N[C@H]2C(=O)N[C@H]3C(=O)N[C@H](C(=O)N[C@H](C(=O)O)c4cc(O)cc(O)c4-c4cc3ccc4O)[C@H](O)c3ccc(c(Cl)c3)Oc3cc2cc(c3O[C@@H]2O[C@H](CO)[C@@H](O)[C@H](O)[C@H]2O[C@H]2C[C@](C)(N)[C@H](O)[C@H](C)O2)Oc2ccc(cc2Cl)[C@H]1O

Growth inhibition call, inactive:
CC(C)(Sc1cc(C(C)(C)C)c(O)c(C(C)(C)C)c1)Sc1cc(C(C)(C)C)c(O)c(C(C)(C)C)c1, CC1=C(C(=O)O)N2C(=O)[C@@H](NC(=O)[C@H](N)c3ccccc3)[C@H]2SC1, COc1ccc(S(=O)(=O)N(C)C[C@@H]2OCc3cnnn3CCCC(=O)N([C@@H](C)CO)C[C@H]2C)cc1, Cn1cnc(S(=O)(=O)N2C[C@@H](O)COC[C@H]3O[C@@H](CC(=O)NCc4ccc(F)cc4)CC[C@@H]32)c1, Cc1ccccc1S(=O)(=O)N1[C@@H]2Cn3c(cccc3=O)[C@H]1[C@@H](C(=O)N1CCOCC1)[C@@H]2CO, O=S(=O)(Cc1ccccc1)Nn1cnnc1, CC(=O)N(C)C[C@H]1Oc2ncc(C#C[C@@H](C)O)cc2C(=O)N([C@@H](C)CO)C[C@@H]1C, Cc1ccc(C)c(Cc2cc(Cl)ccc2Cl)c1, CO[C@H]1CN(C)C(=O)c2cc(NC(=O)Nc3ccccc3)ccc2OC[C@H](C)N(C(=O)CN(C)C)C[C@@H]1C, C[C@@H]1CN([C@@H](C)CO)C(=O)c2cccc(NC(=O)C3CCOCC3)c2O[C@H]1CN(C)Cc1ccc(C(=O)O)cc1, C[C@H](CO)N1C[C@H](C)[C@@H](CN(C)Cc2ccc(C(F)(F)F)cc2)Oc2ccc(NC(=O)Nc3ccc(F)cc3)cc2CC1=O, O=C(C[C@@H]1C[C@H]2c3cc(NS(=O)(=O)c4ccc(F)cc4)ccc3O[C@H]2[C@@H](CO)O1)NCc1ccc(Oc2ccccc2)cc1, COc1ccc(NC(=O)N(C)C[C@H]2Oc3c(NC(=O)Nc4cccc5ccccc45)cccc3C(=O)N([C@@H](C)CO)C[C@@H]2C)cc1, NC[C@@H]1CCCO1, OC1(c2ccc(Cl)c(C(F)(F)F)c2)CCN(CCCC(c2ccc(F)cc2)c2ccc(F)cc2)CC1 [listing 2 of 2 here], C=c1ccc(C)cc1=C1NN=C(NC(=O)c2ccc(S(=O)(=O)N(CCOC)CCOC)cc2)O1, C[C@@H]1CCCCO[C@@H](CN(C)C(=O)Nc2ccc(C(F)(F)F)cc2)[C@@H](C)CN([C@H](C)CO)C(=O)c2cc(NS(=O)(=O)c3cn(C)cn3)ccc2O1, C[C@@H]1CN([C@H](C)CO)C(=O)c2c(c3ccccc3n2C)-c2ccccc2CO[C@@H]1CN(C)C(=O)c1cc(Cl)cc(Cl)c1, C[C@H]1CN([C@@H](C)CO)C(=O)c2cccc(NS(C)(=O)=O)c2O[C@@H]1CN(C)C(=O)Nc1ccc(C(F)(F)F)cc1, COc1ccc(O)cc1, C[C@@H]1CCCCO[C@@H](CN(C)C(=O)Nc2cccc3ccccc23)[C@H](C)CN([C@H](C)CO)C(=O)c2cc(NS(=O)(=O)c3ccccc3)ccc2O1, C[C@@H]1CN([C@H](C)CO)C(=O)c2cc(NC(=O)Nc3cccc4ccccc34)ccc2O[C@@H]1CN(C)Cc1ccccc1, Oc1c(Cl)cc(Cl)cc1Sc1cc(Cl)cc(Cl)c1O, NC(Cc1c[nH]c2ccccc12)C(=O)O (stereo unspecified), Nc1nc(/C(=C/CC(=O)O)C(=O)N[C@@H]2C(=O)N3C(C(=O)O)=CCS[C@H]23)cs1, O=C(C[C@@H]1CC[C@H]2[C@@H](COC[C@H](O)CN2C(=O)Nc2ccc(C(F)(F)F)cc2)O1)NCc1ccncn1, Cc1ccc(S(=O)(=O)Nc2cccc3c2O[C@H](CN(C)S(=O)(=O)c2ccc(F)cc2)[C@@H](C)CN([C@H](C)CO)C3=O)cc1, Cc1noc(C)c1S(=O)(=O)Nc1ccc2c(c1)C(=O)N([C@H](C)CO)C[C@H](C)[C@H](CN(C)S(=O)(=O)c1ccc(F)cc1)O2, COc1ccc(S(=O)(=O)N(C)C[C@H]2Oc3ccc(NS(=O)(=O)c4c(C)noc4C)cc3C(=O)N([C@@H](C)CO)C[C@@H]2C)cc1, Cc1noc(C)c1NC(=O)Nc1ccc2c(c1)C(=O)N([C@@H](C)CO)C[C@@H](C)[C@@H](CN(C)Cc1ccc(C(=O)O)cc1)OCCCC[C@H](C)O2, COc1ccc(NC(=O)Nc2ccc3c(c2)C(=O)N([C@@H](C)CO)C[C@@H](C)[C@H](CN(C)Cc2ccncc2)OCCCC[C@@H](C)O3)cc1, CC(=O)Nc1ncc([N+](=O)[O-])s1, C[C@H](CO)N1C[C@H](C)[C@H](CN(C)S(=O)(=O)c2ccc(Cl)cc2)Oc2c(NC(=O)C3CCOCC3)cccc2C1=O, C[C@H](CO)N1C[C@H](C)[C@@H](CN(C)Cc2ccc(F)cc2)Oc2ncc(C#Cc3cccnc3)cc2C1=O, CCN(CC)C(=O)c1cccnc1, O=C(C[C@H]1CC[C@H]2[C@@H](COC[C@H](O)CN2S(=O)(=O)c2ccccc2)O1)N1CCOCC1, CNC(=O)Cn1c(=O)c2c(OC)c(C)cnc2n(C)c1=O, CN(C)c1ccc(O)c2c1C[C@H]1C[C@H]3[C@H](N(C)C)C(=O)C(C(N)=O)=C(O)[C@@]3(O)C(=O)[C@H]1C2=O, Cc1noc(C)c1NC(=O)N(C)C[C@@H]1Oc2cc(Br)ccc2S(=O)(=O)N([C@@H](C)CO)C[C@H]1C, CC(=O)N(C)C1(c2ccccc2)CCN(CCC[C@]2(c3ccc(Cl)c(Cl)c3)CCCN(C(=O)c3ccccc3)C2)CC1, C[C@@H]1CN([C@H](C)CO)C(=O)c2cccc(NS(C)(=O)=O)c2O[C@H]1CN(C)Cc1ccc(C(=O)O)cc1, C[C@H](CO)N1C[C@H](C)[C@@H](CN(C)Cc2ccccc2)Oc2ccc(NC(=O)Cn3cnnn3)cc2CC1=O, C[C@H](CO)N1C[C@H](C)[C@@H](CN(C)C(=O)NC2CCCCC2)OCCCC[C@H](C)Oc2ccc(NC(=O)c3ccncc3)cc2C1=O, COc1ccc(S(=O)(=O)N2C[C@@H](O)COC[C@H]3O[C@@H](CC(=O)N[C@H]4CCN(Cc5ccccc5)C4)CC[C@@H]32)cc1, C[C@@H]1CCCCO[C@H](CN(C)C(=O)Nc2ccc(C(F)(F)F)cc2)[C@H](C)CN([C@@H](C)CO)C(=O)c2cc(NC(=O)Nc3ccc(C(F)(F)F)cc3)ccc2O1, CO[C@@H](CN(C)C(=O)Nc1ccc(C(F)(F)F)cc1)[C@@H](C)CN(Cc1ccccc1Cl)[C@@H](C)CO, C[C@@H]1CN([C@@H](C)CO)C(=O)c2cc(NS(C)(=O)=O)ccc2O[C@@H]1CN(C)C(=O)Nc1ccc2c(c1)OCO2, COc1ccc(S(=O)(=O)Nc2ccc3c(c2)CC(=O)N([C@@H](C)CO)C[C@@H](C)[C@@H](CN(C)S(=O)(=O)c2cn(C)cn2)O3)cc1, COc1ccc(C2=C(N)C(=O)NC2=O)cc1OC, C[C@@H]1CCCCO[C@@H](CN(C)C(=O)c2ccccc2)[C@@H](C)CN([C@@H](C)CO)C(=O)c2cc(NC(=O)Nc3ccc(C(F)(F)F)cc3)ccc2O1, COc1ccccc1NC(=O)C1=C(C)N=C(SCC(=O)Nc2ccccc2[N+](=O)[O-])C(C#N)[C@@H]1c1ccccc1F (stereo partly specified), C[C@H]1CCCCO[C@H](CN(C)C(=O)Cc2ccccc2)[C@@H](C)CN([C@@H](C)CO)C(=O)c2cc(NC(=O)Nc3ccc(F)cc3)ccc2O1, C[C@@H]1CN([C@H](C)CO)C(=O)c2cc(NS(=O)(=O)c3cn(C)cn3)ccc2O[C@H]1CN(C)Cc1ccc(C(=O)Nc2ccccc2N)cc1, O=C(C[C@H]1CC[C@H]2[C@@H](COC[C@H](O)CN2C(=O)Nc2ccc(Cl)cc2)O1)NCCc1ccncc1, Cc1noc(C)c1S(=O)(=O)Nc1ccc2c(c1)C(=O)N([C@@H](C)CO)C[C@H](C)[C@@H](CN(C)S(=O)(=O)c1ccc(Cl)cc1)O2
